Reference: PubChem BioAssay (EPA / NIEHS)
Records with an inconclusive call do not appear. Calls of active or inactive are those of the source. How the source made its calls: active means hit-call score of the fitted dose curve at least 0.9, where 1 is the maximum; inconclusive means response in the unintended direction; inactive means score below 0.9.

Key:
[1] = biological target: human Sirtuin 2 (SIRT2), SIRT2 (gene 22933) (UniProt Q8IXJ6); assay: NVS_ENZ_hSIRT2: NovaScreen (NVS) Enzymatic Assay for human Sirtuin 2 (SIRT2) (AID 2283217)
Summary of the method: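 Cell-free recombinant human SIRT2, fluorescent substrate with product separated by electrophoretic mobility shift, 1 hr. Screened in duplicate at 25 uM; hits rerun singly in concentration-response up to 50 uM, relative to DMSO.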

[2] = biological target: human Vascular Endothelial Growth Factor Receptor 1 (VEGFR1), FLT1 (gene 2321) (UniProt P17948); assay: NVS_ENZ_hVEGFR1: NovaScreen (NVS) Enzymatic Assay for human Vascular Endothelial Growth Factor Receptor 1 (VEGFR1) (AID 2283226)
Summary of the method: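 Cell-free assay of recombinant human VEGFR1 kinase with substrate, measured 1 h after dosing; fluorescence with electrophoretic mobility-shift separation of substrate and product, referenced to DMSO; primary screen at 25 uM in duplicate, actives then run in concentration series.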

[3] = biological target: rat Constitutive Nitric Oxide Synthase (CNOS), Nos1 (gene 24598) (UniProt P29476); assay: NVS_ENZ_rCNOS: NovaScreen (NVS) Enzymatic Assay for rat Constitutive Nitric Oxide Synthase (CNOS) (AID 2283236)
Summary of the method: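 Enzyme activity in rat brain membrane preparation, read 1 h after dosing by filter-based radiometric scintillation counting. Primary screen in duplicate at 25 uM; actives (e.g., ≥30% inhibition) then run in concentration-response up to 50 uM.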

[4] = biological target: human Rho Associated Coiled-coil Containing Protein Kinase 1 (ROCK1), ROCK1 (gene 6093) (UniProt Q13464); assay: NVS_ENZ_hROCK1: NovaScreen (NVS) Enzymatic Assay for human Rho Associated Coiled-coil Containing Protein Kinase 1 (ROCK1) (AID 2283214)
Summary of the method: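 Cell-free recombinant human ROCK1 activity assay; fluorescent substrate and product separated by electrophoretic mobility shift, read 1 h after dosing. Screened in duplicate at 25 uM; loss of signal versus DMSO baseline scored as inhibition.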

[5] = biological target: sheep Cyclooxygenase-2 (Cox2), PTGS2 (gene 443460) (UniProt P79208); assay: NVS_ENZ_oCOX2: NovaScreen (NVS) Enzymatic Assay for sheep Cyclooxygenase-2 (Cox2) (AID 2283231)
Summary of the method: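 Colorimetric absorbance read-out of COX activity, taken 0.66 hour post-dosing, using native protein from sheep placenta. Single-concentration duplicate screen (25 uM), then singleton concentration-response up to 50 uM for actives.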

[6] = test system: guinea pig Leukotriene B4 Receptor (LTB4), gene 100379538; assay: NVS_GPCR_gLTB4: NovaScreen (NVS) G Protein-Coupled Receptor Assay for guinea pig Leukotriene B4 Receptor (LTB4) (AID 2283247)
Summary of the method: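 Radioligand displacement on guinea pig spleen membranes, filter-based scintillation counting 2 h after dosing. Primary duplicate single point at 25 uM; hits over threshold (e.g. 30% inhibition) run in concentration-response up to 50 uM, DMSO baseline.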

[7] = biological target: bovine Dopamine Receptor (DR), Non-selective Binding, DRD1 (gene 281125) (UniProt Q95136); assay: NVS_GPCR_bDR_NonSelective: NovaScreen (NVS) G Protein-Coupled Receptor Assay for bovine Dopamine Receptor (DR), Non-selective Binding (AID 2283241)
Summary of the method: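 Bovine striatal membranes; radioligand displacement read by filtration and scintillation counting 1 h after dosing, loss of signal vs DMSO. Screened in duplicate at 25 uM, then concentration-response for hits.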

[8] = biological target: human Sirtuin 1 (SIRT1), SIRT1 (gene 23411) (UniProt Q96EB6); assay: NVS_ENZ_hSIRT1: NovaScreen (NVS) Enzymatic Assay for human Sirtuin 1 (SIRT1) (AID 2283219)
Summary of the method: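 Cell-free recombinant SIRT1 with a fluorescent substrate; substrate and product separated by electrophoretic mobility shift and read by fluorescence intensity, 1 h after dosing. Primary screen at 25 uM in duplicate; hits re-run in concentration-response up to 50 uM, relative to DMSO.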

[9] = biological target: human Sirtuin 3 (SIRT3), SIRT3 (gene 23410) (UniProt Q9NTG7); assay: NVS_ENZ_hSIRT3: NovaScreen (NVS) Enzymatic Assay for human Sirtuin 3 (SIRT3) (AID 2283222)
Summary of the method: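 Cell-free enzyme assay with recombinant protein and fluorescent substrate, product separated by electrophoretic mobility shift; read 1 hour after dosing. Screened in duplicate at 25 uM, then singleton concentration-response up to 50 uM; loss of signal versus DMSO.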

[10] = biological target: rabbit Imidazoline 2 Central (I2C), CKB (gene 100009085) (UniProt P00567); assay: NVS_ENZ_rabI2C: NovaScreen (NVS) Enzymatic Assay for rabbit Imidazoline 2 Central (I2C) (AID 2283228)
Summary of the method: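 Rabbit brain membranes, cell-free; readout by filter-based scintillation counting 1.5 hours after dosing, loss of signal vs DMSO. Initial duplicate test at 25 uM, then concentration-response with 50 uM top concentration.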

[11] = biological target: human Vascular Endothelial Growth Factor Receptor 3 (VEGFR3), FLT4 (gene 2324) (UniProt P35916); assay: NVS_ENZ_hVEGFR3: NovaScreen (NVS) Enzymatic Assay for human Vascular Endothelial Growth Factor Receptor 3 (VEGFR3) (AID 2283229)
Summary of the method: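 Cell-free recombinant VEGFR3 kinase reaction with fluorescent substrate, read 1 h after dosing by electrophoretic mobility shift separation of substrate and product. Single-concentration duplicate screen at 25 uM, then concentration-response up to 50 uM; loss of activity versus DMSO.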

[12] = biological target: human Vascular Endothelial Growth Factor Receptor 2 (VEGFR2), KDR (gene 3791) (UniProt P35968); assay: NVS_ENZ_hVEGFR2: NovaScreen (NVS) Enzymatic Assay for human Vascular Endothelial Growth Factor Receptor 2 (VEGFR2) (AID 2283230)
Summary of the method: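 Cell-free recombinant VEGFR2 kinase, fluorescent substrate with electrophoretic mobility-shift separation; read 1 h after dosing. Screened at 25 uM in duplicate, hits to concentration-response up to 50 uM; loss-of-signal versus DMSO.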

[13] = biological target: Adenosine receptor A1 (Bos taurus) (UniProt P28190); assay: NVS_GPCR_bAdoR_NonSelective: NovaScreen (NVS) G Protein-Coupled Receptor Assay for bovine Adenosine Receptor (AdoR), Non-selective Binding (AID 2283244)
Summary of the method: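 Bovine striatal membranes, radioligand displacement binding, 1 h after dosing, filter-based scintillation counting. Screened in duplicate at 25 uM, then concentration-response up to 50 uM; loss of specific binding relative to DMSO.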

[14] = biological target: sheep Cyclooxygenase-1 (Cox1), PTGS1 (gene 443551) (UniProt P05979); assay: NVS_ENZ_oCOX1: NovaScreen (NVS) Enzymatic Assay for sheep Cyclooxygenase-1 (Cox1) (AID 2283239);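 further: actives reduce cyclooxygenase activity so potencies are for inhibitors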
Summary of the method: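 COX1 from ovine seminal vesicles, activity read colorimetrically about 0.66 h after dosing. Primary screen in duplicate at 25 uM; actives retested in concentration series; loss of signal fitted versus DMSO.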

[15] = biological target: guinea pig Leukotriene D4 Receptor (LTD4), CYSLTR1 (gene 100135514) (UniProt Q2NNR5); assay: NVS_GPCR_gLTD4: NovaScreen (NVS) G Protein-Coupled Receptor Assay for guinea pig Leukotriene D4 Receptor (LTD4) (AID 2283248)
Summary of the method: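 Radioligand displacement on guinea pig lung membranes, 1 h incubation, filtration and scintillation counting; DMSO as negative control. Duplicate 25 uM primary screen, then singleton concentration-response up to 50 uM.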

[16] = biological target: human SRC Proto-Oncogene, Non-receptor Tyrosine Kinase (SRC), SRC (gene 6714) (UniProt P12931); assay: NVS_ENZ_hSRC: NovaScreen (NVS) Enzymatic Assay for human SRC Proto-Oncogene, Non-receptor Tyrosine Kinase (SRC) (AID 2283223)
Summary of the method: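 Cell-free kinase activity assay with fluorescent substrate, product separated by electrophoretic mobility shift, read 1 h after dosing. Duplicate single point at 25 uM, then concentration-response up to 50 uM; loss of signal versus DMSO.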

[17] = biological target: human Tropomyosin Receptor Kinase A (TRKA), NTRK1 (gene 4914) (UniProt P04629); assay: NVS_ENZ_hTrkA: NovaScreen (NVS) Enzymatic Assay for human Tropomyosin Receptor Kinase A (TRKA) (AID 2283224)
Summary of the method: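 Recombinant human TrkA activity read after 1 h by fluorescence with electrophoretic mobility shift separating substrate and product. Primary screen in duplicate at 25 uM; actives were rerun in concentration-response up to 50 uM. Loss of signal versus DMSO.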

Sequence of sheep Cyclooxygenase-1 (Cox1), PTGS1 (gene 443551) (P05979 whole entry, looked up): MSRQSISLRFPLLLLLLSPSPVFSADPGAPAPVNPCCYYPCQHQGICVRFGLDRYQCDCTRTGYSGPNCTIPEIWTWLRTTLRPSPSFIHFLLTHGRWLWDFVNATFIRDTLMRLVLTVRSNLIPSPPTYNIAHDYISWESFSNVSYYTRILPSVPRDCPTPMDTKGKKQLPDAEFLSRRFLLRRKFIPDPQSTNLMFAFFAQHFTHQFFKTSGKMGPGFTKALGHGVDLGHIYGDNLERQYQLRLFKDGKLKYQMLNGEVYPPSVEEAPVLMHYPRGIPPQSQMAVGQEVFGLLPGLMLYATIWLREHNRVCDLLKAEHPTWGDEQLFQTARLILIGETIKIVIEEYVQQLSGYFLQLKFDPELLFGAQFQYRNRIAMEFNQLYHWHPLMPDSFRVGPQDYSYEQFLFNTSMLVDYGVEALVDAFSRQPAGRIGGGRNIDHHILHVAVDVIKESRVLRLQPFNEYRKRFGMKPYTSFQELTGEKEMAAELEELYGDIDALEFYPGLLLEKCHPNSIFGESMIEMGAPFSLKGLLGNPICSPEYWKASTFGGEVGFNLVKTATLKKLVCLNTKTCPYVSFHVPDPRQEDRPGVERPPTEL
Sequence of human Vascular Endothelial Growth Factor Receptor 2 (VEGFR2), KDR (gene 3791) (P35968 whole entry, looked up): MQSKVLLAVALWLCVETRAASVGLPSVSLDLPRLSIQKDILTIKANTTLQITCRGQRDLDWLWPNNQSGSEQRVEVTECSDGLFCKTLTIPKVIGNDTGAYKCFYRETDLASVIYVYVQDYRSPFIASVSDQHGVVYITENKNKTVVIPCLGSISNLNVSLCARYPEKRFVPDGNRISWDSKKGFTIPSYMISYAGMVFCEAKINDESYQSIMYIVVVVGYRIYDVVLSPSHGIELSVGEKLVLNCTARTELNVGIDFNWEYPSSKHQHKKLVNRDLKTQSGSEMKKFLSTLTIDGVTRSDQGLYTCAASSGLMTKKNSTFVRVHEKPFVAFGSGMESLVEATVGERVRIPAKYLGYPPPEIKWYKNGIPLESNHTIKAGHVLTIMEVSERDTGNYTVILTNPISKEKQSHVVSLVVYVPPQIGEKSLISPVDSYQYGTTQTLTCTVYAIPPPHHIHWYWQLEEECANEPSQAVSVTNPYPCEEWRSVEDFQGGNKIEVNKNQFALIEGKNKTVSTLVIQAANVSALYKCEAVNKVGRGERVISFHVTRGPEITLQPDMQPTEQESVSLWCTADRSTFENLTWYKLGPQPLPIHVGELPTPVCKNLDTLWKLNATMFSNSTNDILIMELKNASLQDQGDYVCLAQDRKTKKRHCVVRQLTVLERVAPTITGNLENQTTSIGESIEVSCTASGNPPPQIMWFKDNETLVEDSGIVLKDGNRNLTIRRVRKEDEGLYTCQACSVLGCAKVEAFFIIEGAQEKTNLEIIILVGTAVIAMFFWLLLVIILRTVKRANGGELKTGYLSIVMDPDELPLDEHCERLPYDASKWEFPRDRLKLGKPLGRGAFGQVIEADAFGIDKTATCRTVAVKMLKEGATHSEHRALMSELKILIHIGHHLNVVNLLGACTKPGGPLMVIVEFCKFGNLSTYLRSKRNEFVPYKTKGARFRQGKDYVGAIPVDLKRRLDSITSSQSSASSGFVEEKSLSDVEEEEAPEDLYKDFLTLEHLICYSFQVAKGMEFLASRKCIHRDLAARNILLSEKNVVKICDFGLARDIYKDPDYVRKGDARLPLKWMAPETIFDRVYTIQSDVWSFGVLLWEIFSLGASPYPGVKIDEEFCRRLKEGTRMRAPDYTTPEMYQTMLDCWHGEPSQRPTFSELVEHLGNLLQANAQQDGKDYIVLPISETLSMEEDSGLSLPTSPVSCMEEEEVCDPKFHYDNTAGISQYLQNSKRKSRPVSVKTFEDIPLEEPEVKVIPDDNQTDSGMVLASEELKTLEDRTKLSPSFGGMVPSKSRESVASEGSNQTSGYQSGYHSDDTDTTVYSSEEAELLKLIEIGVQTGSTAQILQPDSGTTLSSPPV
Sequence of rabbit Imidazoline 2 Central (I2C), CKB (gene 100009085) (P00567 whole entry, looked up): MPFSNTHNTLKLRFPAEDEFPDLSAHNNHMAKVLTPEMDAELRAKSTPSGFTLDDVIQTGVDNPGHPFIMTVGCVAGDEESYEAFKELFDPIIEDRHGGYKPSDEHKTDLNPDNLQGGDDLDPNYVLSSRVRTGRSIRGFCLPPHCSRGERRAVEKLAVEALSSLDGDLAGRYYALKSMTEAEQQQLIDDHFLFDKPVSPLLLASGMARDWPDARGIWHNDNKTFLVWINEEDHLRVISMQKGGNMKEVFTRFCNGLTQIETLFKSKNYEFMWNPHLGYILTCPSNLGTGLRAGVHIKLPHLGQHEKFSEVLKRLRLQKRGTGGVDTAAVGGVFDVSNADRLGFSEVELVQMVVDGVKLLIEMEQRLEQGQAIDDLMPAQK
Sequence of rat Constitutive Nitric Oxide Synthase (CNOS), Nos1 (gene 24598) (P29476 whole entry, looked up): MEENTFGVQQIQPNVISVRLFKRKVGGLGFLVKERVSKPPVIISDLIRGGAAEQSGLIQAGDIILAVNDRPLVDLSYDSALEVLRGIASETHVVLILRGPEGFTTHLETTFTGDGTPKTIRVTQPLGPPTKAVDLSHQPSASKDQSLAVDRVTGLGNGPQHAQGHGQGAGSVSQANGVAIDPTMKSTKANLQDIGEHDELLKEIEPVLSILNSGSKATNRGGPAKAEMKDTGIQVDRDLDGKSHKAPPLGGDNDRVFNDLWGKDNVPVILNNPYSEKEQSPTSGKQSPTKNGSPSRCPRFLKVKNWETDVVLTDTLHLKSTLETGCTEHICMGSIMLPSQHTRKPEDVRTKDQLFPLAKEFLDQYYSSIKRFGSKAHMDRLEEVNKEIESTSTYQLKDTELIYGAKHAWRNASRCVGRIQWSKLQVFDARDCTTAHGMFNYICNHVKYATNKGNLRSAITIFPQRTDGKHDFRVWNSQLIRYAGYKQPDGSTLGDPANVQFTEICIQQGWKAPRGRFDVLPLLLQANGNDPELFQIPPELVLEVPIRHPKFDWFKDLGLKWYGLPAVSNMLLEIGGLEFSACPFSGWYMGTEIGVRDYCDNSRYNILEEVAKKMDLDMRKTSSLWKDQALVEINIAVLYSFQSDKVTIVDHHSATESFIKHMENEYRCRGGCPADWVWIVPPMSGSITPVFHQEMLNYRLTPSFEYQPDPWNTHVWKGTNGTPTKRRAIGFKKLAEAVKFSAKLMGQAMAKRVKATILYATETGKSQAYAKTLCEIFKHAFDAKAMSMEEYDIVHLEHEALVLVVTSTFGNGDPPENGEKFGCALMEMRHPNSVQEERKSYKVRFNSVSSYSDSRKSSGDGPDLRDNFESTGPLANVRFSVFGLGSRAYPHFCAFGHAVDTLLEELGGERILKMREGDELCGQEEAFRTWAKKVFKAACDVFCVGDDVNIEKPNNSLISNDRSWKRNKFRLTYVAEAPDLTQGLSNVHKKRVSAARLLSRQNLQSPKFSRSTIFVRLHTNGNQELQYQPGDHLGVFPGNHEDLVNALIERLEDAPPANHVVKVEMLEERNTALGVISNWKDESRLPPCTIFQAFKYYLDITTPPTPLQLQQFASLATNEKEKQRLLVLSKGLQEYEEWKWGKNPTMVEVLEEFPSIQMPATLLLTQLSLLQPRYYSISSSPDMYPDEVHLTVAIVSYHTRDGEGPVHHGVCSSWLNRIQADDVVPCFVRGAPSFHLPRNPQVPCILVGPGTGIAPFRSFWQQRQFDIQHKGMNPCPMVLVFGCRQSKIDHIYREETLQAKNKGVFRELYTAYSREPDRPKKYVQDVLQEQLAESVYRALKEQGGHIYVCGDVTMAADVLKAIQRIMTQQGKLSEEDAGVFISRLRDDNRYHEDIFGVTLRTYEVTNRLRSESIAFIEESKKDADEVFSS
Sequence of sheep Cyclooxygenase-2 (Cox2), PTGS2 (gene 443460) (P79208 whole entry, looked up): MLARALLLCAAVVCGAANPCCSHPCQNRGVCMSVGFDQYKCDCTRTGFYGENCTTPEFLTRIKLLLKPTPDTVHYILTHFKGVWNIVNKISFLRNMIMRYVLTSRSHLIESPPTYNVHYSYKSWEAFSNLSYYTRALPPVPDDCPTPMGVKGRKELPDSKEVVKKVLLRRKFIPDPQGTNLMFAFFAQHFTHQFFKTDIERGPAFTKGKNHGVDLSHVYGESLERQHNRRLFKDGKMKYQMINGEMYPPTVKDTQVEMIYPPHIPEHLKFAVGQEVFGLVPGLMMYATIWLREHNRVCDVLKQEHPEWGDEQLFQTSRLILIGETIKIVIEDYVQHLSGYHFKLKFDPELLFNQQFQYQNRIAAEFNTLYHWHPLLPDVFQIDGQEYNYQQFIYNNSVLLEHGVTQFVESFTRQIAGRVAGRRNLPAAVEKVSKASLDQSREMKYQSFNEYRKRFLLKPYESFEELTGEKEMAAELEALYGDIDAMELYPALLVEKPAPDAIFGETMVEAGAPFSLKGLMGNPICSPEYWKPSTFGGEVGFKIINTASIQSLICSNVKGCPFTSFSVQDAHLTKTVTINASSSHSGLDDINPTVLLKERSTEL
Sequence of Adenosine receptor A1 (Bos taurus) (P28190 whole entry, looked up): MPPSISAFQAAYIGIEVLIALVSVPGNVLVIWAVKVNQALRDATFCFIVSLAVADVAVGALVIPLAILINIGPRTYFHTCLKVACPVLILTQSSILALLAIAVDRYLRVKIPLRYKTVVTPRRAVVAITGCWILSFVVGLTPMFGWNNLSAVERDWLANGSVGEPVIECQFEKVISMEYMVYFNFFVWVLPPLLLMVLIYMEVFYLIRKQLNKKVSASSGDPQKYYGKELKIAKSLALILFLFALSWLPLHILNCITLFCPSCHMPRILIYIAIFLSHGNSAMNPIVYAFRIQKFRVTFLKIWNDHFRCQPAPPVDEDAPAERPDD
Sequence of guinea pig Leukotriene D4 Receptor (LTD4), CYSLTR1 (gene 100135514) (Q2NNR5 whole entry, looked up): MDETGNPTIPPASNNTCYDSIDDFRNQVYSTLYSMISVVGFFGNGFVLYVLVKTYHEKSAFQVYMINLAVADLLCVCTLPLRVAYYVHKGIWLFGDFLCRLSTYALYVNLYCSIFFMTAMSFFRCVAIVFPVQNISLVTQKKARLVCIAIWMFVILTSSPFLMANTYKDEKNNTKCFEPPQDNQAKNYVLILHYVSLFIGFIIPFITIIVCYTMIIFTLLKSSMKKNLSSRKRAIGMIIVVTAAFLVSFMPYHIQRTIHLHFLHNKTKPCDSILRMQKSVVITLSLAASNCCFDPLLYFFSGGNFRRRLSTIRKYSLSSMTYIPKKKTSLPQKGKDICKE

## CC(C)(C)c1cccc(C(C)(C)C)c1O
[1]
  outcome: inactive
[2]
  outcome: inactive

## CC(C)CCCCCCOC(=O)CCCCC(=O)OCCCCCCC(C)C
[3]
  outcome: inactive

## c1ccc2c(c1)ccc1ccccc12
[4]
  outcome: inactive
[3]
  AC50: 1.16 µM (active)

## CCCOC(=O)c1ccc(O)cc1
[2]
  outcome: inactive
[5]
  AC50: 25 µM (active)
[6]
  outcome: inactive

## CC(=O)NC1(c2cccc(F)c2)CCN(CC[C@@]2(c3ccc(Cl)c(Cl)c3)CN(c3ccccc3)C(=O)CO2)CC1
[7]
  AC50: 11.3 µM (active)

## OC1CCCCC1
[5]
  outcome: inactive

## CCN(CC)CCNc1ccc(CNC=O)c2sc3ccc(OC)cc3c(=O)c12
[1]
  outcome: inactive
[8]
  outcome: inactive
[9]
  outcome: inactive
[10]
  outcome: inactive
[11]
  outcome: inactive
[12]
  outcome: inactive
[13]
  AC50: 4.38 µM (active)

## CCc1ccc(CCOc2ccc(CC3SC(=O)NC3=O)cc2)nc1 (stereo not given)
[3]
  AC50: 4.25 µM (active)

## COc1ccc([N+](=O)[O-])cc1N
[14]
  AC50: 12.2 µM (active)

## NC(=O)N(O)[C@@H]1C=C[C@H](Oc2cccc(Oc3ccc(F)cc3)c2)C1
[5]
  outcome: inactive
[14]
  outcome: inactive

## Oc1cc2ccccc2c2ccccc12
[12]
  AC50: 7.7 µM (active)
[14]
  AC50: 27.7 µM (active)

## Cc1cc(CCN2CCN(c3nsc4ccccc34)CC2)cc2c1NC(=O)CC2(C)C
[8]
  outcome: inactive
[13]
  outcome: inactive
[6]
  outcome: inactive
[15]
  outcome: inactive

## NC(=O)N1C(=O)C(C(=O)c2cc(Cl)cs2)c2cc(F)c(Cl)cc21 (stereo not given)
[4]
  outcome: inactive
[10]
  outcome: inactive
[3]
  outcome: inactive
[13]
  outcome: inactive
[6]
  AC50: 0.585 µM (active)

## CC1=C(/C=C/C(C)=C/C=C/C(C)=C/C(=O)O)C(C)(C)CCC1
[2]
  outcome: inactive
[10]
  outcome: inactive

## O=C(O)Cc1cc(I)c(Oc2cc(I)c(O)c(I)c2)c(I)c1
[16]
  outcome: inactive
[17]
  AC50: 1.6 µM (active)
[2]
  outcome: inactive
[11]
  outcome: inactive
[12]
  outcome: inactive
[13]
  outcome: inactive
